The values that follow come from ChEMBL document CHEMBL1961873, “Compounds: GSK PKIS; Assays: Nanosyn kinase panel” (2012).

Molecules are shown by their SMILES.

Assay [1] concerns the target T1, Tyrosine-protein kinase ITK/TSK (Homo sapiens) (UniProt Q08881).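 Also: values are mean percent inhibition of ITK from the GSK PKIS screen.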
T1 sequence (whole entry): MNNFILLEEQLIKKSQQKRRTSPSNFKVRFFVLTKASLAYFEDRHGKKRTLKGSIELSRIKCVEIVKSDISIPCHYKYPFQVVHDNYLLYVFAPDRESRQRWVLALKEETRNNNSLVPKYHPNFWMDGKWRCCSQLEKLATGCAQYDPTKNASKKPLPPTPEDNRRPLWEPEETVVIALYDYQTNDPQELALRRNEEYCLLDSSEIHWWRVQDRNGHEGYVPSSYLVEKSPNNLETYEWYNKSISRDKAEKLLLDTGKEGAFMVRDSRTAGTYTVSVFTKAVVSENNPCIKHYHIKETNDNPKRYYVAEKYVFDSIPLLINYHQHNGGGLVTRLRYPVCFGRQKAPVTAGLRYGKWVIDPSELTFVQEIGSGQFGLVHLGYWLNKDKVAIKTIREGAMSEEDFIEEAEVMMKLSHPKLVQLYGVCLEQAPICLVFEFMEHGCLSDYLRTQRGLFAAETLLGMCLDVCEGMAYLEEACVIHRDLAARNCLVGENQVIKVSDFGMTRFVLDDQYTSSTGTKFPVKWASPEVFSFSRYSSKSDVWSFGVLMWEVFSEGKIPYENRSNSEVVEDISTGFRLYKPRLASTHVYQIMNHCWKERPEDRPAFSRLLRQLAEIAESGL
As to conditions: at 1 µM.

Assay [2] concerns the target Tyrosine-protein kinase JAK1 (Homo sapiens) (UniProt P23458). As to conditions: at 0.1 µM.
For assay [3] the target is unchanged. As to conditions: at 1 µM.
Assay [4] concerns the target Tyrosine-protein kinase JAK2 (Homo sapiens) (UniProt O60674). The settings on record: at 0.1 µM.
Assay [5] shares this target. The settings on record: at 1 µM.
The target in assay [6] is T2, Tyrosine-protein kinase JAK3 (Homo sapiens) (UniProt P52333).
T2 sequence (whole entry): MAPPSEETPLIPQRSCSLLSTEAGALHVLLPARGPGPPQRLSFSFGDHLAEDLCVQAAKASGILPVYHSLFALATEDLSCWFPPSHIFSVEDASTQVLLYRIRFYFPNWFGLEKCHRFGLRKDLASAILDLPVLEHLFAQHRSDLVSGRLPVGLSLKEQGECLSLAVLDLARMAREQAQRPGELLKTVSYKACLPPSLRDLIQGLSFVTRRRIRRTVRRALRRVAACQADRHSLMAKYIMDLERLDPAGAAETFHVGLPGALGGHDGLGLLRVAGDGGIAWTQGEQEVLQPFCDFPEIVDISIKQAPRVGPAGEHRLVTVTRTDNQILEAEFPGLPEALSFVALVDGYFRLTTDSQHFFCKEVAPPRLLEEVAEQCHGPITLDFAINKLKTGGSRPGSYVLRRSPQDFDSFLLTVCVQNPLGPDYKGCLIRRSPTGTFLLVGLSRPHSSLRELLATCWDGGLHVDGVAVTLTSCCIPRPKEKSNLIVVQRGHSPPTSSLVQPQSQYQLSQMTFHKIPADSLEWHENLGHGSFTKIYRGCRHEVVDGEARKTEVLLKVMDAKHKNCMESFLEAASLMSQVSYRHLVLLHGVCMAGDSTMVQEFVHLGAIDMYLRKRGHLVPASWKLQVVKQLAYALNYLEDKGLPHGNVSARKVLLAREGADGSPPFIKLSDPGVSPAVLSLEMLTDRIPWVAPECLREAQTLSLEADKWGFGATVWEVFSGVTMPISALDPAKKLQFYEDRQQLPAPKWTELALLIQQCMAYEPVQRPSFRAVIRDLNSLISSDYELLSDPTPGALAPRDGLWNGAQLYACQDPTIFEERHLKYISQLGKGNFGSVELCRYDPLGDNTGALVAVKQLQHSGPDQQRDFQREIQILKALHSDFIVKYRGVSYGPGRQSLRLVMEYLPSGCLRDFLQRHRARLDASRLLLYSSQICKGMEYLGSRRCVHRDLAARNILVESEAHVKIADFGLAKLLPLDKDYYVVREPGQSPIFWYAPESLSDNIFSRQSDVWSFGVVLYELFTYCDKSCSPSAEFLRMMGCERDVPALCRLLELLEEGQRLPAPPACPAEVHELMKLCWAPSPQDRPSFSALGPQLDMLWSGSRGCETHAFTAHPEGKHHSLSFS
As to conditions: at 0.1 µM.

Assay [7] has as its target T2, Tyrosine-protein kinase JAK3 (Homo sapiens). As to conditions: at 1 µM.
For assay [8], the target named is Vascular endothelial growth factor receptor 2 (Homo sapiens) (UniProt P35968). The settings on record: at 0.1 µM.
Vascular endothelial growth factor receptor 2 (Homo sapiens), sequence (P35968 whole entry): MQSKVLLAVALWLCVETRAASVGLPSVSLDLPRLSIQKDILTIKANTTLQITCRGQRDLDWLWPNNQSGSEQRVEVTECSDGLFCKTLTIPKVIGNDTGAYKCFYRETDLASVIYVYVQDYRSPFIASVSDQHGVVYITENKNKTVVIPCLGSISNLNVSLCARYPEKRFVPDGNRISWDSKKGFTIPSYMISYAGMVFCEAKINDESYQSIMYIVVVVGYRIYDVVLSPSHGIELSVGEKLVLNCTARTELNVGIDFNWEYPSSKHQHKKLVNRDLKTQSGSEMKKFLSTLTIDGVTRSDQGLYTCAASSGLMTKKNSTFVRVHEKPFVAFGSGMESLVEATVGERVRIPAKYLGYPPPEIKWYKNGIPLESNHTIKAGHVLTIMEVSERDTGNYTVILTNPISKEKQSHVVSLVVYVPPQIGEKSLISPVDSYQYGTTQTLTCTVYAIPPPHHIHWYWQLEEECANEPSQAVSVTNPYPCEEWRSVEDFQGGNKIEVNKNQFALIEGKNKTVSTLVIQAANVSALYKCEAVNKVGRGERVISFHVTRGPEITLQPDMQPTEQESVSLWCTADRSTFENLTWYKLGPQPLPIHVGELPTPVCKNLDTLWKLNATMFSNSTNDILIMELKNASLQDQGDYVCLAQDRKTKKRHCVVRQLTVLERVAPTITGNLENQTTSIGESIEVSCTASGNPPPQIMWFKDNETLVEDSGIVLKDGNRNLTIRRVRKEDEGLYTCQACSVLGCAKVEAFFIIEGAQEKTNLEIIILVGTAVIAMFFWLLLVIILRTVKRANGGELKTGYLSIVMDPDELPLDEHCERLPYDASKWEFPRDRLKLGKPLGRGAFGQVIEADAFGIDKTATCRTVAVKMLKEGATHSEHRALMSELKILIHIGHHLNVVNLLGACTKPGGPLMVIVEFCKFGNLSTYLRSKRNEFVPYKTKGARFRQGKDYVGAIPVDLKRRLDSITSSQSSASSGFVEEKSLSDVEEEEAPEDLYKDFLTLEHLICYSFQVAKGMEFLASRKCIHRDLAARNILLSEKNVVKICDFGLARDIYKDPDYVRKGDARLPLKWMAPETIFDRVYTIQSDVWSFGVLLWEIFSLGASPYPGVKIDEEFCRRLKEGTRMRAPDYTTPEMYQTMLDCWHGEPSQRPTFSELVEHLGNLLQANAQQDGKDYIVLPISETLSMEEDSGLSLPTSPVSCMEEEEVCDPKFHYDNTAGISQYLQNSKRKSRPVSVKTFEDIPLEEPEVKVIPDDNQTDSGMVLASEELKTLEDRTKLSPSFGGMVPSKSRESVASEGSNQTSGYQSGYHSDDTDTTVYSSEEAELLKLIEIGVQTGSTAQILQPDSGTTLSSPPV
Assay [9] has the same target. The settings on record: at 1 µM.
Assay [10] deals with Mast/stem cell growth factor receptor Kit (Homo sapiens) (UniProt P10721). The settings on record: at 0.1 µM.
Mast/stem cell growth factor receptor Kit (Homo sapiens), sequence (P10721 whole entry): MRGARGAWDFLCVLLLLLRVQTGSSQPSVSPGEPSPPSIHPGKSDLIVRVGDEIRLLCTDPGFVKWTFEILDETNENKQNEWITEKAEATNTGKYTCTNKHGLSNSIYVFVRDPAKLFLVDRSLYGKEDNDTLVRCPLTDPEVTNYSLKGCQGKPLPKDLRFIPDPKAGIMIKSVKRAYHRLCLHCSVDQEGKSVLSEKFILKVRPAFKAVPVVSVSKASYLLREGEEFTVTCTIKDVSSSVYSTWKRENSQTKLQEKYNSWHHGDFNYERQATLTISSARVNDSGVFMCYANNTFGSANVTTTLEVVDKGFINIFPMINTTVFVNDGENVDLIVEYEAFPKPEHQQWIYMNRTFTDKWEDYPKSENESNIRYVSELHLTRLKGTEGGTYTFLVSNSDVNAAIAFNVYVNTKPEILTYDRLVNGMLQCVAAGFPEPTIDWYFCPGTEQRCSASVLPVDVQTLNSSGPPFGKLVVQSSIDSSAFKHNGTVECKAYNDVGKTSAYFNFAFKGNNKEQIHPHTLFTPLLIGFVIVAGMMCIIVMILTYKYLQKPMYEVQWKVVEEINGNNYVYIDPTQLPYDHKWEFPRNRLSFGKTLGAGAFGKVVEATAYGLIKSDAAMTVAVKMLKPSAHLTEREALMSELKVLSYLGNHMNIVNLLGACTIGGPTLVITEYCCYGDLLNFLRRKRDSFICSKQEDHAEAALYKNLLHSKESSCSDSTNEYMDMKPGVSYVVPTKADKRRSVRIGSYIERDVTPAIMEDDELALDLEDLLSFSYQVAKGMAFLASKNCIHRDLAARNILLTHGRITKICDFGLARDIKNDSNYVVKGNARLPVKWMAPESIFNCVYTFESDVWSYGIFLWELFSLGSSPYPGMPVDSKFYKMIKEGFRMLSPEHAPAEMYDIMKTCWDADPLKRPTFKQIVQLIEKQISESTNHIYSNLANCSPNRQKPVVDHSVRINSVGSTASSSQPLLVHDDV
The target is the same in assay [11]. The settings on record: at 1 µM.
Assay [12] has as its system Mast/stem cell growth factor receptor Kit (Homo sapiens), P10721 [D816V]. The settings on record: at 0.1 µM.
The test system is the same in assay [13]. The settings on record: at 1 µM.
In assay [14] the test system is Mast/stem cell growth factor receptor Kit (Homo sapiens), P10721 [T670I]. As to conditions: at 0.1 µM.
Mast/stem cell growth factor receptor Kit (Homo sapiens), P10721 [T670I], sequence (P10721 whole entry T670I): as the sequence (P10721 whole entry) above, with T670I counted along it
For assay [15] the test system is unchanged. The settings on record: at 1 µM.
Assay [16] has as its system Mast/stem cell growth factor receptor Kit (Homo sapiens), P10721 [V560G]. As to conditions: at 0.1 µM.
Assay [17] has the same test system. The settings on record: at 1 µM.
The target in assay [18] is Tyrosine-protein kinase Lck (Homo sapiens) (UniProt P06239). The settings on record: at 0.1 µM.
Tyrosine-protein kinase Lck (Homo sapiens), sequence (P06239 2-509 limits assumed): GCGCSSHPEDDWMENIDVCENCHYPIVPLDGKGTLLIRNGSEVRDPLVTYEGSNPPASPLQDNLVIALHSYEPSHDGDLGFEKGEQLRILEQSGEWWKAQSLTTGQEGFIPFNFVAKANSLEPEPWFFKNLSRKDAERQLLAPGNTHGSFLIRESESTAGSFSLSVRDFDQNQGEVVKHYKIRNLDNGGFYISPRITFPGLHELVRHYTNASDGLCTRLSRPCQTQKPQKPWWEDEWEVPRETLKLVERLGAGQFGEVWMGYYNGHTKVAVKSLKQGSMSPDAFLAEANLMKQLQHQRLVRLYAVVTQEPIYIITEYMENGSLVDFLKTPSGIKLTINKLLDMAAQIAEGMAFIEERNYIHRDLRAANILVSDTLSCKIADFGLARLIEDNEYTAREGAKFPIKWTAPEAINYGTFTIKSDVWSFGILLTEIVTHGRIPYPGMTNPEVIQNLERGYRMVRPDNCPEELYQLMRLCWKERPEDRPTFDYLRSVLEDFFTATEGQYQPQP
Assay [19] has the same target. As to conditions: at 1 µM.
Assay [20] deals with Leukocyte tyrosine kinase receptor (Homo sapiens) (UniProt P29376). The settings on record: at 0.1 µM.
Leukocyte tyrosine kinase receptor (Homo sapiens), sequence (P29376 whole entry): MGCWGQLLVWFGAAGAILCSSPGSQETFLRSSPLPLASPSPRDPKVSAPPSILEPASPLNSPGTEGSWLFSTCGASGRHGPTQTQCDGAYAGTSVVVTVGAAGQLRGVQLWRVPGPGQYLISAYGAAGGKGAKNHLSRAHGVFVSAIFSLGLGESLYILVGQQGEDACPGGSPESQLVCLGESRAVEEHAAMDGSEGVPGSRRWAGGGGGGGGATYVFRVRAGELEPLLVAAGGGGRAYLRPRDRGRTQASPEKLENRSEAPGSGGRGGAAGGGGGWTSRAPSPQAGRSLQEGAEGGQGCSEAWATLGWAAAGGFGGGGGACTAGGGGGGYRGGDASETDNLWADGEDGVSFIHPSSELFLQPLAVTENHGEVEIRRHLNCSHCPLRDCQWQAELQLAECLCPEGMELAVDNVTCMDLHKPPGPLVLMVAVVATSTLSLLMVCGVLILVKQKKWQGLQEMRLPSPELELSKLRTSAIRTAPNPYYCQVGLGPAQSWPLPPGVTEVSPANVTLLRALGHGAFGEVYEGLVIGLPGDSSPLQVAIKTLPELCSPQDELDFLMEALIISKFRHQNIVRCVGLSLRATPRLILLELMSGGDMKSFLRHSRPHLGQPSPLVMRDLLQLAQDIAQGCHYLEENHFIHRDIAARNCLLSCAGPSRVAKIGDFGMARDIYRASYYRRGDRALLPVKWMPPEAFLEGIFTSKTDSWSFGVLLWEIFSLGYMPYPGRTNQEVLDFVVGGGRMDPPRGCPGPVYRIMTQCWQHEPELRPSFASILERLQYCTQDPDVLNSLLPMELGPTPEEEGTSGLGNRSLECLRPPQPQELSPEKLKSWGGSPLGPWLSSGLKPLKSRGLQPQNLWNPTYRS

Tyrosine-protein kinase JAK2 (Homo sapiens), sequence (O60674 whole entry): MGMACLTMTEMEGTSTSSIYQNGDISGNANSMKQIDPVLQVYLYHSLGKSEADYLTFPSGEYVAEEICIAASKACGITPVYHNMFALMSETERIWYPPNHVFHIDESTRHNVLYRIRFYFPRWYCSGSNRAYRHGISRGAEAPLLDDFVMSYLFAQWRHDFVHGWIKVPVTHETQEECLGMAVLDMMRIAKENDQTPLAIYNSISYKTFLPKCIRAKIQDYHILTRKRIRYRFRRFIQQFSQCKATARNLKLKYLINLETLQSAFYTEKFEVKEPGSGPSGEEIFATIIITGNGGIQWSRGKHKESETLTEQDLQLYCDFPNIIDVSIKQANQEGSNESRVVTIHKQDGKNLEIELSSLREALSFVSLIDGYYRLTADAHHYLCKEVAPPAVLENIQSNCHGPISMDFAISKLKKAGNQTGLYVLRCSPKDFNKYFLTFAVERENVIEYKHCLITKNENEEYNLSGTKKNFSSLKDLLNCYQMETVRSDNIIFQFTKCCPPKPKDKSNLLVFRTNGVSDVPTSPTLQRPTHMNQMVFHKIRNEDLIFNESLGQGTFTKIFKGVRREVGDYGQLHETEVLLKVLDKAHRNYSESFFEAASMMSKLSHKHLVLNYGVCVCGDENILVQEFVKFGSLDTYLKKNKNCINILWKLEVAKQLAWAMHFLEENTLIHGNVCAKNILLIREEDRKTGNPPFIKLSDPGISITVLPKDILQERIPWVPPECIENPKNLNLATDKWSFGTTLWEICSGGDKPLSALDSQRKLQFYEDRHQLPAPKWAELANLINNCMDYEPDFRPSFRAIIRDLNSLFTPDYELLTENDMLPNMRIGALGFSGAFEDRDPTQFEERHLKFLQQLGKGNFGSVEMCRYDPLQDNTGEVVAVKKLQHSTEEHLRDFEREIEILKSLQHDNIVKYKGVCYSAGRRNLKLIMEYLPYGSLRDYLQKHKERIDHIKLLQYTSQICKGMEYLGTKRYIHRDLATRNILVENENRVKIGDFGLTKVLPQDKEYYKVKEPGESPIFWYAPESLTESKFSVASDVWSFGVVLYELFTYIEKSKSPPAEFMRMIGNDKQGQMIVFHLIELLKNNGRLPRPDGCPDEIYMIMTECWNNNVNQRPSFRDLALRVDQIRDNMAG
Mast/stem cell growth factor receptor Kit (Homo sapiens), P10721 [D816V], sequence (P10721 whole entry D816V): as the sequence (P10721 whole entry) above, with D816V counted along it
Mast/stem cell growth factor receptor Kit (Homo sapiens), P10721 [V560G], sequence (P10721 whole entry V560G): as the sequence (P10721 whole entry) above, with V560G counted along it

In the case of `NS(=O)(=O)c1cccc(Nc2cc(-c3ccc(F)cc3)n[nH]2)c1`, the inhibition was 6.64% in assay [1]; 3.56% in assay [2]; 10.4% in assay [3]; 0.36% in assay [4]; 1.81% in assay [5]; -1.55% in assay [6]. In addition, the inhibition in assay [7] came out at 1.11%; in [8], 5.37%; in [9], 15.3%; in assay [10] it was 34.5%; in assay [11] it was 84.5%; in assay [12], 2.34%. In addition, the inhibition in assay [13] came to 4.52%; in assay [14], 3.28%; in assay [15] it was 20.1%; in assay [16], 6.14%; in assay [17], 38%; in assay [18] it was 1.18%. Further, the inhibition was 6.1% in assay [19] and 3.59% in assay [20].

`Oc1cccc(-c2nc(-c3ccccc3)[nH]c2-c2ccncc2)c1`: the inhibition in assay [1] was found to be 1.61%; in assay [2] it was 9.17%; in assay [3], 5.42%; in assay [4], 1.43%; in assay [5], 2.51%; in assay [6] it was 0.73%. Moreover, the inhibition was 9.09% in assay [7]; 30.8% in assay [8]; 70.9% in assay [9]; 4.95% in [10]; 8.38% in assay [11]; -0.23% in assay [12]. Also, the inhibition was 6.52% in assay [13]; 2.52% in assay [14]; 3.34% in assay [15]; 1.61% in assay [16]; 3.96% in assay [17]; 4.47% in [18]. The inhibition in [19] was 17.7%; in [20] it was 3.98%.

In the case of `NS(=O)(=O)c1ccc(Nc2cc(-c3cccc(O)c3)n[nH]2)cc1`, the inhibition in [1] was 4.07%; in [2], 4.66%; in [3], 7.23%; in [4] it was 1.41%; in assay [5], 1.95%; in assay [6], -1.44%. Further, the inhibition was found to be 1.25% in [7]; 9.9% in assay [8]; 19.2% in [9]; 33.2% in [10]; 83.7% in [11]; 3.6% in [12]. The inhibition in [13] was found to be 4.78%; in [14], 4.57%; in assay [15], 4.81%; in assay [16], 4.28%; in assay [17], 25.4%; in assay [18] it was 1.64%. Also, the results for the inhibition in assay [19] and in [20] were 4.8% and 2.99%, respectively.

For `Cc1nc(-c2ccccc2)n2nc(NCCCN3CCOCC3)ncc12`, the inhibition was 1.89% in [1]; 3.7% in [2]; 4.63% in assay [3]; 0.5% in [4]; 1.89% in assay [5]; -2.38% in [6]. In addition, the inhibition was 0.04% in assay [7]; 2.59% in assay [8]; 5.25% in assay [9]; 3.52% in assay [10]; 8.46% in assay [11]; 1.35% in assay [12]. The inhibition in assay [13] was 1.56%; in assay [14], 1.72%; in [15], 1.33%; in assay [16], -1.38%; in [17], 0.39%; in assay [18], 2.08%. Moreover, the inhibition in assay [19] stood at 5.01%; in [20] it was 2.89%.

On to `Cc1cc(O)cc(C)c1/C=C/c1cncc(C(=O)N(C)C)c1`, for which the inhibition is 1.94% in assay [1]; 4.52% in assay [2]; 5.42% in [3]; 1.7% in assay [4]; 3.22% in assay [5]; -0.76% in [6]. Also, the inhibition in assay [7] was 1.31%; in [8], 7.06%; in assay [9], 12.3%; in assay [10], 4.12%; in [11] it was 8.58%; in assay [12], 0.33%. The inhibition in assay [13] is 1.49%; in [14], 2.61%; in [15], 1.57%; in assay [16] it was 5.07%; in assay [17], 4.85%; in [18], 3.69%. Further, the inhibition in assay [19] amounted to 8.38%; in [20], 2.93%.

With `NS(=O)(=O)c1ccc(NC=C2C(=O)Nc3ccc4ncsc4c32)cc1`, the inhibition in [1] is 15.1%; in assay [2] it was 9.37%; in assay [3] it was 50.7%; in [4] it was 2.72%; in [5] it was 23.6%; in assay [6], 22.7%. The inhibition was found to be 63.7% in [7]; 60.5% in [8]; 71% in assay [9]; 68.4% in assay [10]; 94.3% in assay [11]; 8.42% in assay [12]. In addition, the inhibition in assay [13] was 31%; in assay [14], 19.8%; in [15], 67.2%; in assay [16], 1.8%; in assay [17] it was 32%; in assay [18], 5.47%. The inhibition in assay [19] came to 30.9%; in [20], 4.74%.
